Records with an inconclusive call do not appear. Active and inactive are the calls of the source. The calls were made as follows: active = hit-call score of the fitted dose curve at least 0.9, where 1 is the maximum; inconclusive = response in the unintended direction; inactive = score below 0.9.
Experiments:
[1] = biological target: Cytochrome P450 2C19 (Homo sapiens) (UniProt P33261); test: NVS_ADME_hCYP2C19: NovaScreen (NVS) CYP450-related Enzyme Activity (ADME) Assay for human CYP2C19 (AID 2283113);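 also: potency for inhibition seen as loss of fluorescent signal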
Summary of the method: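 Chemicals first screened in duplicate at 10 uM against recombinant human enzyme produced in insect cells; confirmed actives then run as concentration series. Fluorogenic substrate turnover read by fluorescence after 1 h, normalised to acetonitrile.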

[2] = biological target: human Beta-secretase (BACE), BACE1 (gene 23621) (UniProt P56817); test: NVS_ENZ_hBACE: NovaScreen (NVS) Enzymatic Assay for human Beta-secretase (BACE) (AID 2283140);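 also: hits are inhibitors that reduce fluorescent substrate signal versus DMSO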
Summary of the method: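 Cell-free assay of recombinant Sf9-expressed human BACE with fluorescent substrate, read by fluorescence intensity after 1 h. Primary screen in duplicate at 25 uM; actives then run in concentration series; loss of signal relative to DMSO.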

[3] = biological target: human Esterase Plasma (ES), BCHE (gene 590) (UniProt P06276); test: NVS_ENZ_hES: NovaScreen (NVS) Enzymatic Assay for human Esterase Plasma (ES) (AID 2283157)
Summary of the method: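 Cell-free enzyme assay using esterase extracted from human plasma; colorimetric absorbance read 0.25 hour after dosing. Single-concentration duplicate screen at 25 uM, then concentration-response up to 50 uM; loss of signal scored against DMSO baseline.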

[4] = biological target: human Ephrin type-A Receptor 1 (EphA1), EPHA1 (gene 2041) (UniProt P21709); test: NVS_ENZ_hEphA1: NovaScreen (NVS) Enzymatic Assay for human Ephrin type-A Receptor 1 (EphA1) (AID 2283158);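 also: activity is signal loss versus DMSO meaning EphA1 kinase inhibition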
Summary of the method: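 Biochemical kinase assay run cell-free; 1 h incubation; readout is fluorescence with mobility-shift separation of product. Concentration-response up to 50 uM for actives from a 25 uM screen.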

[5] = biological target: human Dual Specificity Protein Phosphatase 3 (DUSP3), DUSP3 (gene 1845) (UniProt P51452); test: NVS_ENZ_hDUSP3: NovaScreen (NVS) Enzymatic Assay for human Dual Specificity Protein Phosphatase 3 (DUSP3) (AID 2283152);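 also: phosphatase activity of recombinant human DUSP3 on a fluorogenic substrate without cells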
Summary of the method: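 Cell-free assay with recombinant human DUSP3 and fluorogenic substrate, read by fluorescence intensity. Primary screen ran duplicate at 25 uM; actives followed up in concentration series; loss of signal versus DMSO scored.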

[6] = biological target: Glycogen synthase kinase-3 beta (Homo sapiens) (UniProt P49841); test: NVS_ENZ_hGSK3b: NovaScreen (NVS) Enzymatic Assay for human Glycogen Synthase Kinase-3 beta (GSK3b) (AID 2283165)
Summary of the method: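 Recombinant enzyme with specific fluorescent substrate, 1 h, product separated by electrophoretic mobility shift. Primary duplicate screen at 25 uM; actives (e.g. 30% inhibition) followed in singleton concentration-response to 50 uM. Signal loss fitted versus DMSO.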

[7] = biological target: Cytochrome P450 3A4 (Homo sapiens) (UniProt P08684); test: NVS_ADME_hCYP3A4: NovaScreen (NVS) CYP450-related Enzyme Activity (ADME) Assay for human CYP3A4 (AID 2283110)
Summary of the method: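 Cell-free assay using insect-cell-expressed human CYP3A4 with a fluorogenic substrate; fluorescence intensity was read 0.33 hour after dosing. Loss of signal relative to acetonitrile vehicle indicated inhibition. Primary single-concentration screen at 10 uM, in duplicate, then concentration series.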

[8] = biological target: human Acid Phosphatase 1 (ACP1), ACP1 (gene 52) (UniProt P24666); test: NVS_ENZ_hACP1: NovaScreen (NVS) Enzymatic Assay for human Acid Phosphatase 1 (ACP1) (AID 2283136)
Summary of the method: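 Recombinant enzyme expressed in Sf9 cells, tested cell-free; activity read by fluorescence with electrophoretic mobility shift separation of substrate and product, 1.5 h after dosing. Primary screen in duplicate at 25 uM, actives then run in concentration series; loss of signal versus DMSO.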

[9] = biological target: human Caspase 5 (CASP5), CASP5 (gene 838) (UniProt P51878); test: NVS_ENZ_hCASP5: NovaScreen (NVS) Enzymatic Assay for human Caspase 5 (CASP5) (AID 2283137)
Summary of the method: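 Recombinant human caspase 5 expressed in E. coli, fluorogenic substrate, fluorescence read 2 h after dosing. Single-point 25 uM duplicate screen, then concentration-response to maximum 50 uM for actives; DMSO baseline.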

[10] = biological target: human AKT serine/threonine Kinase 1 (AKT1), AKT1 (gene 207) (UniProt P31749); test: NVS_ENZ_hAKT1: NovaScreen (NVS) Enzymatic Assay for human AKT serine/threonine Kinase 1 (AKT1) (AID 2283138)
Summary of the method: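 Recombinant human AKT1 with a specific substrate, product separated by electrophoretic mobility shift, read after 1 h. Compounds at 25 uM in duplicate, then concentration-response up to 50 uM for hits; inhibition relative to DMSO.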

[11] = biological target: human AKT serine/threonine Kinase 2 (AKT2), AKT2 (gene 208) (UniProt P31751); test: NVS_ENZ_hAKT2: NovaScreen (NVS) Enzymatic Assay for human AKT serine/threonine Kinase 2 (AKT2) (AID 2283141)
Summary of the method: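 Cell-free fluorescence/electrophoretic mobility shift readout of recombinant human AKT2 activity, 1 h after chemical dosing. Duplicate primary screen at 25 uM, then singleton concentration-response up to 50 uM; loss of signal versus DMSO baseline.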

CDK2 (gene 1017) = CDK2 (gene 1017) (UniProt P24941); test: NVS_ENZ_hCDK2: NovaScreen (NVS) Enzymatic Assay for human Cyclin-Cependent Kinase 2 (CDK2) (AID 2283144)
Summary of the method: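 Cell-free recombinant human CDK2 with fluorescent substrate, product separated by electrophoretic mobility shift; 1 hr read. Primary screen at 25 uM in duplicate, actives retested in concentration-response up to 50 uM; loss of signal versus DMSO.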

[12] = biological target: human Casein Kinase 1-delta (CK1D), CSNK1D (gene 1453) (UniProt P48730); test: NVS_ENZ_hCK1D: NovaScreen (NVS) Enzymatic Assay for human Casein Kinase 1-delta (CK1D) (AID 2283148)
Summary of the method: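 Recombinant human CK1-delta, cell-free; fluorescent substrate with electrophoretic mobility-shift separation of product, read 1 h after dosing. Single 25 uM duplicate screen, then concentration-response up to 50 uM; loss of signal vs DMSO.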

[13] = biological target: human Colony Stimulating Factor 1 Receptor (CSF1R), CSF1R (gene 1436) (UniProt P07333); test: NVS_ENZ_hCSF1R: NovaScreen (NVS) Enzymatic Assay for human Colony Stimulating Factor 1 Receptor (CSF1R) (AID 2283150)
Summary of the method: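 Cell-free recombinant human CSF1R kinase with fluorescent substrate, product separated by electrophoretic mobility shift; read 1 h after dosing. Primary screen at 25 uM in duplicate, actives then in concentration-response up to 50 uM, relative to DMSO.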

[14] = biological target: Histone deacetylase 3 (Homo sapiens) (UniProt O15379); test: NVS_ENZ_hHDAC3: NovaScreen (NVS) Enzymatic Assay for human Histone Deacetylase 3 (HDAC3) (AID 2283163)
Summary of the method: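 Recombinant human HDAC3 with fluorescent substrate, 1 h after dosing; product separated from substrate by electrophoretic mobility shift and read by fluorescence. Primary screen at 25 uM in duplicate; actives (e.g. ≥30% inhibition) retested in concentration-response up to 50 uM.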

[15] = biological target: human c-Jun N-terminal Kinases (JNK2), MAPK9 (gene 5601) (UniProt P45984); test: NVS_ENZ_hJNK2: NovaScreen (NVS) Enzymatic Assay for human c-Jun N-terminal Kinases (JNK2) (AID 2283171)
Summary of the method: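 Cell-free recombinant human JNK2 activity assay; fluorescent substrate and product separated by electrophoretic mobility shift, read 1 h after dosing. Primary duplicate screen at 25 uM; actives run in concentration-response up to 50 uM, relative to DMSO.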

[16] = biological target: human Elastase, ELANE (gene 1991) (UniProt P08246); test: NVS_ENZ_hElastase: NovaScreen (NVS) Enzymatic Assay for human Elastase (AID 2283153)
Summary of the method: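 Cell-free elastase from human neutrophils, 1.5 h after dosing, activity read by absorbance. Primary screen in duplicate at 25 uM; hits (e.g., 30% inhibition) rerun in singleton concentration-response up to 50 uM, fitted versus DMSO.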

[17] = biological target: human FYN Proto-Oncogene, Src family Tyrosine Kinase (Fyn), FYN (gene 2534) (UniProt P06241); test: NVS_ENZ_hFyn: NovaScreen (NVS) Enzymatic Assay for human FYN Proto-Oncogene, Src family Tyrosine Kinase (Fyn) (AID 2283161)
Summary of the method: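 Recombinant enzyme with fluorescent substrate, product separated by electrophoretic mobility shift; read 1 h after dosing. Duplicate 25 uM single-point screen, actives retested in concentration series; loss of signal vs DMSO.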

[18] = biological target: human Janus Kinase 2 (Jak2), JAK2 (gene 3717) (UniProt O60674); test: NVS_ENZ_hJak2: NovaScreen (NVS) Enzymatic Assay for human Janus Kinase 2 (Jak2) (AID 2283169)
Summary of the method: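 Cell-free recombinant human JAK2 enzyme activity assay, fluorescence/electrophoretic mobility shift read 1 h after dosing. Screened in duplicate at 25 uM, then concentration-response up to 50 uM; activity as signal loss relative to DMSO.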

[19] = biological target: rat CYP2A2, Cyp2a2 (gene 24895) (UniProt P15149); test: NVS_ADME_rCYP2A2: NovaScreen (NVS) CYP450-related Enzyme Activity (ADME) Assay for rat CYP2A2 (AID 2283116)
Summary of the method: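 Cell-free recombinant rat CYP2A2 activity with fluorogenic substrate, fluorescence read 0.2 h after dosing. Chemicals screened at 10 uM in duplicate, hits then run in concentration-response up to 20 uM; signal loss versus acetonitrile baseline.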

Glycogen synthase kinase-3 beta (Homo sapiens), sequence (P49841 whole entry, looked up): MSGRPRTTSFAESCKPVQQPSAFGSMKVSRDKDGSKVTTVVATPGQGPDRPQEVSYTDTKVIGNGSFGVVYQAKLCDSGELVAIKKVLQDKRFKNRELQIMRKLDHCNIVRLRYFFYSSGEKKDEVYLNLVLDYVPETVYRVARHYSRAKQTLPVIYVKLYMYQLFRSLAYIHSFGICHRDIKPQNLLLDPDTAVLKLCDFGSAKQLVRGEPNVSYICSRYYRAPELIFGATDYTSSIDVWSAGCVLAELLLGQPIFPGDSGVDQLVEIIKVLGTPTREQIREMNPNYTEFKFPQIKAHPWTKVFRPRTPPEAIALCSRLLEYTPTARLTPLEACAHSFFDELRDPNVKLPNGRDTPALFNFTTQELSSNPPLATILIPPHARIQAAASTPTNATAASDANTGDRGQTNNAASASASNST
human AKT serine/threonine Kinase 1 (AKT1), AKT1 (gene 207), sequence (P31749 whole entry, looked up): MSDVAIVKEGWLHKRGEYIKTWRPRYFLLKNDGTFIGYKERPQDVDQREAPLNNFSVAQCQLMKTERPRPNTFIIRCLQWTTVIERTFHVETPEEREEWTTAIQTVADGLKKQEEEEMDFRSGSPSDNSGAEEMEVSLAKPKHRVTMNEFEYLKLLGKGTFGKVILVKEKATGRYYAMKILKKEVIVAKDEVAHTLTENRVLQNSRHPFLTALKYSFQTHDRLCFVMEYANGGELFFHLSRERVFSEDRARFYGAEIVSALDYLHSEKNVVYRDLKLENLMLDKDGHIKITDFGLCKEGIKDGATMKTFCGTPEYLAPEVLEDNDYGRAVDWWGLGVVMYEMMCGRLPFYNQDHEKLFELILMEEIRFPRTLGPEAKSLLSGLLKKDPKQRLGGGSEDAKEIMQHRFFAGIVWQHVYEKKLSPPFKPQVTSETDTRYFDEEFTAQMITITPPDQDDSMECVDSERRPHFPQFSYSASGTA
human Dual Specificity Protein Phosphatase 3 (DUSP3), DUSP3 (gene 1845), sequence (P51452 whole entry, looked up): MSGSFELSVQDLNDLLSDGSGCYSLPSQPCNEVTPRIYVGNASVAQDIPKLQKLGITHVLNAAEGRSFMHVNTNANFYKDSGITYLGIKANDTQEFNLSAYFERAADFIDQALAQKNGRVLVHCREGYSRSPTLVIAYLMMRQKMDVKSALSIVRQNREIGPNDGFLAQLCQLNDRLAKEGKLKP
human Beta-secretase (BACE), BACE1 (gene 23621), sequence (P56817 whole entry, looked up): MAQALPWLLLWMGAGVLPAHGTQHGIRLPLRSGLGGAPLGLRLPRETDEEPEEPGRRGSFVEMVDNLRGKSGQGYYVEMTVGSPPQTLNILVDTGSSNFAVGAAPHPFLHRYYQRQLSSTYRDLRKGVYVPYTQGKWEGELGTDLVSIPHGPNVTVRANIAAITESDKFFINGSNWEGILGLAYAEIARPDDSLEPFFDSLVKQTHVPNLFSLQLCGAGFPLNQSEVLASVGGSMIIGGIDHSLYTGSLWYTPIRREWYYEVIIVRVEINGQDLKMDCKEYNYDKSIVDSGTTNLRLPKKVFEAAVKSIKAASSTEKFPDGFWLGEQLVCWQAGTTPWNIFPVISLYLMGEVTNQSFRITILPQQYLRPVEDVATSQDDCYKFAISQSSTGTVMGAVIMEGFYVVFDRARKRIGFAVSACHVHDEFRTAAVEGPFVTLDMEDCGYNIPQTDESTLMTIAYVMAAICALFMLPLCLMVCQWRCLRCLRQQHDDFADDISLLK
human Esterase Plasma (ES), BCHE (gene 590), sequence (P06276 whole entry, looked up): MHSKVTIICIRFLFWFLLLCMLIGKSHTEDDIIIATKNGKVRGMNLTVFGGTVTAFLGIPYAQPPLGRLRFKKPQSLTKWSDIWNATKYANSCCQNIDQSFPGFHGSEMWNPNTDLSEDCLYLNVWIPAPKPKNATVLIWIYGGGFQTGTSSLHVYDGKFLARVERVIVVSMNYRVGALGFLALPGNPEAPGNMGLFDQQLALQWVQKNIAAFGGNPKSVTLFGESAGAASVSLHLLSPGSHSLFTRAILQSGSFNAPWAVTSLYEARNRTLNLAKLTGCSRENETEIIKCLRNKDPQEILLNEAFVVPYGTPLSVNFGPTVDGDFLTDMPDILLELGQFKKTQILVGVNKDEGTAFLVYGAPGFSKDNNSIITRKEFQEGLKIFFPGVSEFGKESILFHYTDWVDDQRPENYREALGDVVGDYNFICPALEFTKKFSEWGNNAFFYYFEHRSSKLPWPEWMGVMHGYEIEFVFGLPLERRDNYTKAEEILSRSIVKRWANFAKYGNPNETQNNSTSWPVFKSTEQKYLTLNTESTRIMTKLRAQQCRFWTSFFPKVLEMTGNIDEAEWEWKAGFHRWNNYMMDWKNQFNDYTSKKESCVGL
human Ephrin type-A Receptor 1 (EphA1), EPHA1 (gene 2041), sequence (P21709 whole entry, looked up): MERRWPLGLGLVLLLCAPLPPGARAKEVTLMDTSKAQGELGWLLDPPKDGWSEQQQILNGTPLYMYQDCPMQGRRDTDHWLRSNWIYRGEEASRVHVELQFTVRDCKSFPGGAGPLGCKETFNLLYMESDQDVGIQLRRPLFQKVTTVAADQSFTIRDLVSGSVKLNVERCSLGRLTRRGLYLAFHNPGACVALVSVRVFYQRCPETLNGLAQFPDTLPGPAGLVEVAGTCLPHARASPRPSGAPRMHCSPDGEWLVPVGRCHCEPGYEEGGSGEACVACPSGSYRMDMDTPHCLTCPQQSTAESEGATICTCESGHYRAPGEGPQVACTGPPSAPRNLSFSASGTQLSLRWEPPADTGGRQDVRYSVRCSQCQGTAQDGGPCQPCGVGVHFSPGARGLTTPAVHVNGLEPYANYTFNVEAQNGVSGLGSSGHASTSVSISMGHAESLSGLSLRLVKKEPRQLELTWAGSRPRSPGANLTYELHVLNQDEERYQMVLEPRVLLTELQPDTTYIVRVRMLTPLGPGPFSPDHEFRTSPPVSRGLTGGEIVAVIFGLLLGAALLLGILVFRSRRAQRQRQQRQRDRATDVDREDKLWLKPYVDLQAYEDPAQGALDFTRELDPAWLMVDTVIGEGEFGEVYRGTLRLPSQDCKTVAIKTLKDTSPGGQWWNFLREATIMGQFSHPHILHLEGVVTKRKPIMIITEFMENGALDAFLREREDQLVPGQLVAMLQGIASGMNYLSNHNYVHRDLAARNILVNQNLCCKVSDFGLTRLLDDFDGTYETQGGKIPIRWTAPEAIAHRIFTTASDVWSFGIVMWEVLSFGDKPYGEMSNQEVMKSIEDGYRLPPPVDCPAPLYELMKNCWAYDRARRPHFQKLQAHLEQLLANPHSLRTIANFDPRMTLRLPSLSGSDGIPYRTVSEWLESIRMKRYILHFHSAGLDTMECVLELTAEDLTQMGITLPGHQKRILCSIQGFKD
human c-Jun N-terminal Kinases (JNK2), MAPK9 (gene 5601), sequence (P45984 whole entry, looked up): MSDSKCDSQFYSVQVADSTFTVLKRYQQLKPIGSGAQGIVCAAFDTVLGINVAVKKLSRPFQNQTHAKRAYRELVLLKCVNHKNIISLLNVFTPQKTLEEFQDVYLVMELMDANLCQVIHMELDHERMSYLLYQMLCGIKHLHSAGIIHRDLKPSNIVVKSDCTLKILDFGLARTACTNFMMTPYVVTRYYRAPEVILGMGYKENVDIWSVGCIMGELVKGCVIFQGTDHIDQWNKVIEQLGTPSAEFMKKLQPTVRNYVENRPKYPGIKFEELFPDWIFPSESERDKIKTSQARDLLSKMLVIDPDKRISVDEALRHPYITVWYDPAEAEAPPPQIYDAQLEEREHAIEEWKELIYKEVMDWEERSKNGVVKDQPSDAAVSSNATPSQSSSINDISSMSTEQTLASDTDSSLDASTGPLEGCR
Cytochrome P450 3A4 (Homo sapiens), sequence (P08684 whole entry, looked up): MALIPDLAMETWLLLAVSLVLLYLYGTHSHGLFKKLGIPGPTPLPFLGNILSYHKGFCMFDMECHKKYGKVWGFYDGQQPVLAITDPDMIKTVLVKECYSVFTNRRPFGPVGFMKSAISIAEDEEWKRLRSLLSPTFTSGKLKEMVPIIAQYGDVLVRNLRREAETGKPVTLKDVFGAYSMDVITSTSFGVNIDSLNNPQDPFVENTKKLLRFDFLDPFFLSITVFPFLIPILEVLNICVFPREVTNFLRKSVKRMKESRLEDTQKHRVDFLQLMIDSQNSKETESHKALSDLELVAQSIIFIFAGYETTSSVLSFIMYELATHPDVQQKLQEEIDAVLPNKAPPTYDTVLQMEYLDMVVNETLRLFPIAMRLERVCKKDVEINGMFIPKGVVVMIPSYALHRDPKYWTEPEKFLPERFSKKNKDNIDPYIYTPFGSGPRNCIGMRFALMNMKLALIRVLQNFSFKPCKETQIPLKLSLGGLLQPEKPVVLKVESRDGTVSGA
human Casein Kinase 1-delta (CK1D), CSNK1D (gene 1453), sequence (P48730 whole entry, looked up): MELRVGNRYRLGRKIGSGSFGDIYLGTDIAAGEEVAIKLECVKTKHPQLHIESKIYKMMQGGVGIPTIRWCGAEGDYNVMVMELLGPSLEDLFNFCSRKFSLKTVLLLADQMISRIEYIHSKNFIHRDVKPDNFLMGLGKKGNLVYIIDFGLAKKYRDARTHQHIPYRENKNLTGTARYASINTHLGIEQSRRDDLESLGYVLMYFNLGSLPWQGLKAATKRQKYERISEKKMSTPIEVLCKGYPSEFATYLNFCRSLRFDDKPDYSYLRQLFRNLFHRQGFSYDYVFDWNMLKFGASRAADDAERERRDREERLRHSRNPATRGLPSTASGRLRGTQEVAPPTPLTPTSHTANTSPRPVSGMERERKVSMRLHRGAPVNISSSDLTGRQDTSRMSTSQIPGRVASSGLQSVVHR
human Acid Phosphatase 1 (ACP1), ACP1 (gene 52), sequence (P24666 whole entry, looked up): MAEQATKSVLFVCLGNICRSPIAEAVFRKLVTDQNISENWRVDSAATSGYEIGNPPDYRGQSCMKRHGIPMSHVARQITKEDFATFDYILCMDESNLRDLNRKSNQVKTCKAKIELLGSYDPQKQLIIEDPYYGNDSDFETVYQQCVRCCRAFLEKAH
human Elastase, ELANE (gene 1991), sequence (P08246 whole entry, looked up): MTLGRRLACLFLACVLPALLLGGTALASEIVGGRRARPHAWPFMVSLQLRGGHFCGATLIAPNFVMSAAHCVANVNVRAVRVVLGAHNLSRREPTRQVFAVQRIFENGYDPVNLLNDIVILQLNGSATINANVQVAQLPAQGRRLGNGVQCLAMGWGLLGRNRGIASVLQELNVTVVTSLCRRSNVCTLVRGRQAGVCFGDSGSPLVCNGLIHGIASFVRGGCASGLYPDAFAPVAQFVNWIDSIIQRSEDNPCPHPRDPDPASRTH

Cc1ccc(N=Nc2c(O)ccc3ccccc23)c(C)c1
AC50 [1]: 0.565 µM (active)

CN(Cc1cnc2nc(N)nc(N)c2n1)c1ccc(C(=O)N[C@@H](CCC(=O)O)C(=O)O)cc1
outcome [2]: inactive

NS(=O)(=O)O
outcome [2]: inactive

N=C(N)c1ccc(OCCCCCOc2ccc(C(=N)N)cc2)cc1
AC50 [3]: 6.56 µM (active)

CC1=NN(c2ccccc2)C(=O)C1
outcome [4]: inactive

CC(C)CCOCCC(C)C
AC50 [1]: 5 µM (active)

CNNCc1ccc(C(=O)NC(C)C)cc1
outcome [2]: inactive

CN(C)CCOC(c1ccccc1)c1ccccc1
AC50 [3]: 11.4 µM (active)

CCCCCCCCCCCCCCCC(=O)OC
AC50 [5]: 6.25 µM (active)

CCCCC=O
outcome [6]: inactive

CCCCCCCCCCCCCCC
AC50 [1]: 10 µM (active)

c1cc[nH]c1
AC50 [1]: 0.992 µM (active)

O=C(NO)c1ccccc1
outcome [4]: inactive

CCCCC(CC)C(=O)OCCOCCOCCOCCOC(=O)C(CC)CCCC (centres undefined)
outcome [7]: inactive

O=C(c1ccccc1)c1ccccc1
outcome [6]: inactive

CCCCCCCCCCCCOS(=O)(=O)O
outcome [8]: inactive | AC50 [9]: 25 µM (active) | outcome [10]: inactive | AC50 [2]: 2.91 µM (active) | AC50 [11]: 32.9 µM (active) | outcome (CDK2 (gene 1017)): inactive | outcome [12]: inactive | AC50 [13]: 29.1 µM (active) | outcome [4]: inactive | outcome [14]: inactive | AC50 [15]: 37.5 µM (active)

O=C(CCCN1CCC(O)(c2ccc(Cl)cc2)CC1)c1ccc(F)cc1
outcome [10]: inactive | AC50 [3]: 6.15 µM (active)

CS(=O)(=O)c1ccc([C@@H](CC2CCCC2)C(=O)Nc2cnccn2)cc1Cl
outcome [12]: inactive | AC50 [5]: 6.36 µM (active)

CCCCC(CC)C(=O)O (centres undefined)
outcome [8]: inactive

Cc1[nH]nc2c1N=C(c1ccccc1Cl)c1cc([N+](=O)[O-])ccc1N2
outcome [9]: inactive | AC50 (CDK2 (gene 1017)): 0.0067 µM (active) | AC50 [13]: 0.00229 µM (active) | AC50 [5]: 16.9 µM (active) | AC50 [16]: 4.93 µM (active) | AC50 [4]: 8.96 µM (active) | outcome [17]: inactive | AC50 [6]: 0.00229 µM (active) | AC50 [18]: 0.00328 µM (active) | AC50 [15]: 35.8 µM (active)

Cc1ccc(C(=O)c2ccccc2)cc1
outcome [4]: inactive

CCCCCCCCCCCC
outcome [4]: inactive

CCC(C)c1ccccc1O (centres undefined)
outcome [10]: inactive | outcome [14]: inactive

CC(C)(C)c1ccc(O)c(O)c1
outcome [4]: inactive

CCCCCCCCCCCCCCCCCC[N+](C)(C)Cc1ccccc1
AC50 [1]: 1.8 µM (active) | AC50 [5]: 4.54 µM (active) | outcome [4]: inactive

CCOC(C)=O
outcome [2]: inactive

CCCCc1oc2ccccc2c1C(=O)c1cc(I)c(OCCN(CC)CC)c(I)c1
AC50 [2]: 3.91 µM (active) | outcome [3]: inactive

CC(C)C=O
AC50 [7]: 5 µM (active)

NC(=NCCCCCCN=C(N)/N=C(\N)Nc1ccc(Cl)cc1)/N=C(\N)Nc1ccc(Cl)cc1
AC50 [19]: 2.84 µM (active)

Reference: PubChem BioAssay (EPA / NIEHS)
